High-throughput results: PubChem, several laboratories
Sampled rows, rich in hits. Any-hit rate of the full collection: about 4.6%.
PfHsp90 yeast 2 = reduces growth (ATP signal) of yeast expressing P. falciparum Hsp90. S. cerevisiae expressing PfHsp90, BacTiter-Glo ATP, 48 h; yeast lacking PDR1 and PDR3 efflux regulators. inhibition, % at 9.4 µM. AID 504621. hit rate 0.32% among 310,000;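 active = every replicate shows inhibition above about 80%, whatever the replicate mean, limit read from the data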;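 note: 0% = DMSO neutral controls and 100% = 20 µM radicicol positive controls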
tim23-1 inh = growth inhibitors of tim23-1 mutant yeast. hit rate 1.3% among 330,000. inhibition, % at 20 µM. S. cerevisiae tim23-1 growth, BacTiter-Glo luminescence, 24 h. AID 463212;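 active = growth inhibition of the mutant yeast at or above 50%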;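 note: temperature-sensitive mutant grown at 25 °C; plate controls were DMSO-treated mutant yeast for no effect and medium wells lacking yeast for full effect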
NLRP3 yeast inh = NALP3 inhibition in yeast; Yeast reconstituted NLRP3/ASC/caspase-1, beta-gal luminescence, 24 h; inhibition, % at 10 µM; hit rate 0.39% among 330,000;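 active = inhibition of 50% or more; inactive = inhibition below 50%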;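 note: plate controls were induced DMSO wells for no effect and uninduced yeast grown without galactose for full effect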
SKKanGAS inh = blocks kanamycin growth of S. pyogenes SKKanGAS strain | BacTiter-Glo, 6 h | inhibition, % at 7.5 µM | hit rate 1.3% among 300,000 | AID 1662;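 active = mean replicate score, as percent of positive control median, at least 50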;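 note: strain carries kanamycin resistance gene driven by streptokinase promoter and grows in 40 µg/ml kanamycin; loss of luminescence reflects streptokinase promoter inhibition or plain growth inhibition; 0% = median of DMSO wells and 100% = positive control at its reference dose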
TIM10 inh = inhibits growth of TIM10 yeast strain. hit rate 1.4% among 330,000. inhibition, % at 10 µM. S. cerevisiae TIM10 strain growth, BacTiter-Glo luminescence, 24 h;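 active = inhibition of 40% or more at the single tested concentration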;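 note: wild-type TIM10 isogenic control strain grown at permissive 25 °C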
tim10-1 inh = growth inhibitors of tim10-1 mutant yeast | S. cerevisiae tim10-1 ts strain growth, BacTiter-Glo, 24 h | inhibition, % at 20 µM | hit rate 2.2% among 330,000;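 active = inhibition of at least 40%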;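 note: mutant grown at 25 °C; 0% = DMSO wells with yeast and 100% = wells holding no yeast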
tim10-1 conf = confirmation of tim10-1 mutant yeast growth inhibitors | S. cerevisiae tim10-1 ts strain growth, BacTiter-Glo, 24 h | hit rate 56% among 7,400 | AID 463213 | shares compounds with tim10-1 inh | inhibition, % at 20 µM;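 active = inhibition of yeast growth at or above a set limit in either of two repeat tests at 20 µM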;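 note: tim10-1 mutant grown at permissive 25 °C to find synthetic lethal compounds; 0% = DMSO yeast wells and 100% = medium wells without yeast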
* hit, by the source's call; u = inconclusive; x = not tested or not shown.

SMILES | PfHsp90 yeast 2 | tim23-1 inh | NLRP3 yeast inh | SKKanGAS inh | TIM10 inh | tim10-1 inh | tim10-1 conf
CN(C)C(CNc1ncccn1)c1ccccc1 (configuration not stated) | 0.3 | 5.0 | 3.7 | -1.4 | 8.0 | -22.4 | x
CCN(CC)C(=O)CSc1ncnc2sc(-c3ccccc3)cc12 | x | 23.8 | 13.6 | 10.9 | 16.4 | 45.9* | 23.2
Cc1cc(C)n(CC(=O)N2CCCC(N3CCN(c4ccc(F)cc4)CC3)C2)n1 (configuration not stated) | -0.1 | -2.8 | 12.8 | -2.6 | -3.8 | 6.9 | x
O=C(COC(=O)c1ncc(Cl)c(Cl)c1Cl)NC1CCCCCC1 | x | 30.3 | -0.7 | 10.0 | 11.2 | 42.8* | 19.2
COc1ccc(OC)c2nc(-c3ccc4c(c3)OCO4)ccc12 | -1.4 | 48.0 | 19.6 | -6.3 | 8.5 | 41.2* | 34.5*
COc1ccc(-c2cc(C(F)(F)F)nc(N3CCCCCC3)n2)cc1 | x | -23.4 | -16.6 | u | -6.9 | -27.6 | x
Cc1cccn2c(=O)c3cc(C(=O)NC4CCCCC4)c(=N)n(Cc4ccc(F)cc4)c3nc12 | -11.4 | 21.4 | 6.9 | -4.2 | 5.0 | 42.0* | -8.9
CCOc1cc(C2C(C#N)=C(N)OC(C)=C2C(C)=O)cc(Br)c1O (configuration not stated) | x | 15.3 | 20.7 | 13.8 | -12.0 | 10.1 | x
Cn1c(CNC(=O)c2ccco2)nnc1SCC(=O)c1ccc(F)cc1 | 14.5 | 8.2 | 5.1 | 36.7 | 13.2 | 3.4 | x
O=C1C(Cc2ccccc2)Nc2ncnc(N3CCc4ccccc4C3)c2N1Cc1ccc(Br)cc1 (configuration not stated) | x | 40.1 | 13.0 | 18.9 | 22.8 | 41.3* | 23.4
NNC(=O)c1[nH]c2ccccc2c1-c1ccccc1 | -9.5 | 49.8 | 19.5 | 9.9 | 24.9 | 42.0* | 34.9*
COc1ccc(C(=O)Oc2cc(N)n(S(=O)(=O)c3ccccc3)n2)cc1 | -12.3 | 19.1 | 3.6 | -1.0 | 21.1 | 40.0* | 22.7
O=C(Nc1ccc(Br)cc1)c1cccc2c1C(=O)N(C1CCCCC1)C2 | 13.6 | 40.5 | -1.1 | 4.6 | -2.0 | 55.0* | 9.4
CN1/C(=C\C(=O)Nc2cccnc2)c2ccccc2CC1(C)C | -7.9 | 9.0 | 18.3 | -0.4 | 3.1 | 1.9 | x
CCCc1ccc(-c2c(C)sc(N)c2C#N)cc1 | -29.1 | 31.8 | 18.3 | 43.1 | 35.2 | 68.4* | 48.9*
Cn1ncc(Br)c1NC(=O)Nc1ccccc1 | 22.0 | 12.5 | 25.1 | 0.7 | -16.3 | 1.7 | x
O=C(NNC(=O)c1ccc(Br)s1)c1csc(N2CCOCC2)n1 | 2.3 | 3.1 | 21.4 | x | 7.8 | 4.9 | x
Cc1cc(OCCN2CCN(S(=O)(=O)c3ccccc3F)CC2)ccc1C(C)C | 0.8 | 26.4 | 19.4 | x | 20.5 | 42.6* | 26.1
CCn1ncc(NC(=S)NCCc2ccc(OC)c(OC)c2)c1C(N)=O | 33.9 | 3.2 | 12.7 | 1.4 | 5.6 | -2.8 | x
NNC(=O)c1ccc(Cn2cc(Cl)cn2)o1 | -4.9 | 3.2 | 9.6 | 1.6 | 2.8 | 14.2 | x
O=C1CCCCC/C1=N/Nc1ccc(OCc2ccccc2)cc1 | 7.0 | -13.4 | -3.5 | -0.2 | -20.3 | -31.3 | x
Cc1c(/C=N/NC(=O)CNc2ccccc2)c2ccccn2c1C(=O)c1ccccc1 | 5.5 | 28.7 | 12.8 | 24.8 | 10.9 | 40.1* | 19.2
Cc1cc(C(=O)COC(=O)CC2Sc3ccccc3NC2=O)c(C)n1-c1ccc(Br)cc1 (configuration not stated) | 1.7 | 23.0 | -0.7 | 18.4 | 22.5 | 28.2 | x
Cc1cc(C)cc(OCCNC(=O)CCc2ccccc2)c1 | 7.0 | 12.9 | 37.5 | 0.8 | -10.5 | -4.9 | x
Cc1ccc(S(=O)(=O)N2CCN(CC(=O)N/N=C/C=C/c3ccccc3)CC2)cc1 | 3.2 | 29.8 | 5.2 | 1.5 | -7.3 | 33.6 | x
SMILES | PfHsp90 yeast 2 | tim23-1 inh | NLRP3 yeast inh | SKKanGAS inh | TIM10 inh | tim10-1 inh | tim10-1 conf
O=C(NCC1CCCO1)c1ccc2c(=O)n(CC3CCCO3)c(SCC(=O)N3CCCC3)nc2c1 (configuration not stated) | x | 16.9 | 8.9 | -5.6 | 4.5 | 10.5 | x
Cn1cccc1C(=O)OCC(=O)N1CC(=O)Nc2ccccc21 | 29.5 | 2.2 | -28.3 | -15.2 | -14.5 | 6.2 | x
Cc1ccccc1CN1CCCC(C(=O)Nc2ccccc2Oc2cccnc2)C1 (configuration not stated) | -6.3 | 15.3 | 4.8 | -1.9 | 10.4 | 2.2 | x
Cc1ccccc1N/N=C/c1c(C)nc2ccccn12 | -8.5 | 30.9 | 25.2 | -0.3 | 17.1 | 44.9* | 23.7
CN1CCN(CC(=O)c2cc(C(C)(C)C)c(O)c(C(C)(C)C)c2)CC1 | 12.0 | 23.6 | -14.8 | 1.7 | 24.4 | 43.9* | 25.9
Cc1ccc(Cl)cc1NC(=O)c1ccccc1OCC(=O)Nc1ccc(Cl)cc1 | x | 9.9 | -2.1 | 2.8 | 29.7 | 48.1* | 25.2
Cc1ccc(C(=O)Oc2oc(-c3ccccc3)nc2C=Nc2ccc(N(C)C)cc2)cc1 | 4.5 | 18.6 | 18.4 | 5.0 | 3.3 | 26.1 | x
C/C(=N/Nc1nc(C)cc(-c2ccccc2)n1)c1ccco1 | -12.4 | 28.0 | 20.5 | -0.1 | 35.4 | 40.8* | 23.9
O=C(CN1CCN(S(=O)(=O)c2ccc(Br)s2)CC1)NC1CCCCC1 | -18.5 | x | x | x | x | x | x
C=CCc1ccccc1OCC(O)CN1CCN(c2ccc(C)cc2)CC1 (configuration not stated) | -5.7 | 14.4 | 38.5 | 10.9 | 7.1 | 15.8 | x
Cc1[nH][nH]c(=O)c1C(c1c(C)[nH][nH]c1=O)c1cn(Cc2cccc3ccccc23)c2ccccc12 | -26.3 | 49.4 | 11.0 | x | 10.5 | 48.2* | 33.3*
COc1ccc(NC(=O)c2cc([N+](=O)[O-])ccc2O)cc1 | 76.4* | 45.7 | 2.2 | 74.3* | 36.5 | 52.1* | 50.8*
COc1ccc(-c2cn[nH]c2-c2ccc(OCc3ccc([N+](=O)[O-])cc3)cc2O)cc1OC | -36.4 | 7.9 | 2.4 | 6.9 | 4.5 | 0.9 | x
Cn1c(=O)c2c(n3cnnc13)-c1ccccc1CC21CCCC1 | 21.8 | 29.5 | -17.8 | -13.9 | -37.3 | 20.0 | x
O=C(Nc1ccccc1)c1ccc(-c2ccccc2C(F)(F)F)o1 | 27.1 | 39.8 | 28.2 | x | 19.7 | 43.8* | 26.9
CSc1nc2ccc(S(=O)(=O)N3CCOCC3)cc2s1 | -43.5 | 4.2 | 47.7 | -1.5 | 3.3 | 1.1 | x
COc1ccccc1NCCC(=O)OCC(=O)Nc1cc([N+](=O)[O-])ccc1F | 13.4 | 28.5 | 16.3 | x | 9.6 | 17.3 | x
CCOC(=O)CC(=O)NC(C)(C)CCCCC(C)(C)NC(=O)CC(=O)OCC | -23.2 | 2.2 | 10.8 | -3.1 | -20.0 | 12.8 | x
CCOc1ccc(CCNC(=O)C(C)N2C(=O)CC(C)(C)Sc3ccccc32)cc1 (configuration not stated) | 10.1 | 38.9 | -4.7 | 0.0 | 12.0 | 41.6* | 25.4
